# Only some compounds are listed: those with a hit (about 7.5% of all), similar ones and a draw of the others.
# NPC1 promoter act = NPC1 promoter activation. Huh7 NPC1 promoter luciferase reporter, 24 h. Potency, µM (titrated, usually from 9.22 µM), inactives show top-dose activation, hits mostly activators. 320,000 tested, 2.4% active; note: % of control where 0% means no effect; nearly all actives have a fitted effect of over 60% in size
#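 Stable NPC1-promoter luciferase Huh7 line; cpd (DMSO) 24 h, 37 °C, 5% CO2; Amplite luciferase reagent 10 min RT; luminescence readout. qHTS format.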
# SMN2 splice up = SMN2 splice variant enhancement; HEK293 SMN2-luciferase splicing reporter, luminescence, 30-36 h; Potency, µM (highest dose often 46.1 µM), for inactives: top-dose activity change, positive = activation, most hits filed as activators; 210,000 tested, 2.8% active; AID 1458; note: % of control where 0% means no effect; nearly all actives have a fitted effect of over 55% in size
#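 HEK293 cells carry an SMN2 minigene-luciferase reporter in which exon 7 inclusion puts luciferase in frame. Cells were seeded at 2000 cells/well, attached for 10-12 hours, then exposed to compounds for 30-36 hours at 37C before ONE-Glo luminescence.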
# FLuc modulator = firefly luciferase modulation, counter-screen for miR-21 project | Potency, µM (top dose mostly 57.5 µM), for the others: top-dose activity change, negative = inhibition, most hits filed as inhibitors | purified FLuc, Km substrates, luminescence inhibition | 360,000 tested, 6.9% active | P08659 | AID 588342;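 note: plate controls were vehicle for no effect and reference inhibitor for full effect; nearly all actives have a fitted effect of over 55% in size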
# Target sequence (P08659 whole entry, looked up): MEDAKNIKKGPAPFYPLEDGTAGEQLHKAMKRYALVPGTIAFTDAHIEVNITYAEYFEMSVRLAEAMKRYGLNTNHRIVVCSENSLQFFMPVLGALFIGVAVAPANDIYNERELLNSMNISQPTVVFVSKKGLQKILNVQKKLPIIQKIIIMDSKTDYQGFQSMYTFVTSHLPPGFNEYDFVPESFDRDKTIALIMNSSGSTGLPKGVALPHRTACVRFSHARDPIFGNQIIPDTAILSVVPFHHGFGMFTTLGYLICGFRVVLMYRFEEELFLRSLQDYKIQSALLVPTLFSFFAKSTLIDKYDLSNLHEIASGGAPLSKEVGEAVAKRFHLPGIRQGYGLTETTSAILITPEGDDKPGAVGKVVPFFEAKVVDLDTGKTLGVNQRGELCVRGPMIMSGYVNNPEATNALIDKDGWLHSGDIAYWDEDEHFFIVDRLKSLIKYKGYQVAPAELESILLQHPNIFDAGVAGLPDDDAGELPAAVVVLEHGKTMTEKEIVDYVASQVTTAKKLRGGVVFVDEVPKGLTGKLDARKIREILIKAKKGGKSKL
#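 Purified P. pyralis luciferase, 10 nM final, with Km-level 10 uM D-luciferin and 10 uM ATP in 50 mM Tris acetate pH 7.5, 10 mM Mg acetate, 0.01% Tween-20, 0.05% BSA; 6-point qHTS titration about 60 µM downward; luminescence read.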
# Rab9 prom act = activates the Rab9 promoter; Huh7 Rab9 promoter-luciferase reporter, luminescence, 24 h; Potency, µM (titrated, usually from 9.22 µM), inactives show at the top dose activation, negative = inhibition, most hits filed as activators; 320,000 tested, 2.8% active; AID 485297; note: % of control where 0% means no effect; nearly all actives have a fitted effect of over 60% in size
#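 Luminescence from Amplite-detected luciferase (10 minutes, ambient) reports Rab9 promoter activation. Before that, stable Rab9-luciferase Huh7 cells (1500/well, reduced-serum OP-MEM I plus 10% FBS) were exposed to compound for 24 hours at 37C.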
# ELG1 genotox = inducers of genotoxicity in HEK293T ELG1-luciferase cells. HEK293T ELG1-luciferase reporter, luminescence, 16 h. Potency, µM (top dose mostly 46 µM), for the others: top-dose activity change, positive = activation, actives largely listed as activators. 330,000 tested, 1.3% active. AID 504466; note: % of control where 0% means no effect; nearly all actives have a fitted effect of over 60% in size
#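 Genotoxic stress is detected as increased luminescence from luciferase-tagged ELG1 in HEK293T cells, measured with ONE-Glo after a 16 hr treatment at 37 °C.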
# Luc counter = blocks Kinase-Glo luciferase, a counter-screen artifact; Kinase-Glo luciferase, ATP luminescence, 8 min; Potency, µM (series often up to 38.3 µM), inactives show at the top dose activity change, negative = inhibition, usual class: inhibitors; 200,000 tested, 0.28% active; note: % is set by controls: 0 for no effect and ±100 for the full control effect; nearly all actives have a fitted effect of over 60% in size
#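 Compounds were added to a substrate mix at pH 7.2 (50 mM imidazole, 10 uM ATP, within the enzyme's linear range), followed by Kinase-Glo detection reagent; luminescence was measured after 8 minutes at ambient temperature.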
# * = called active by the depositor; u = inconclusive; x = no result shown; [ ] = another dose, or the depositor's remark. Calls come from the whole dose curve; as a rule, active = well fitted curve in the direction sought with a large enough effect; inconclusive = small, poorly fitted or top-dose-only effect, or another doubt; inactive = no such curve, though single readings can be large; an effect the other way counts as inactive or inconclusive. Potency is the fitted concentration of half-maximal effect.
SMILES,NPC1 promoter act,SMN2 splice up,FLuc modulator,Rab9 prom act,ELG1 genotox,Luc counter
COc1ccc(NC(=O)c2ccc3c(c2)OCCO3)cc1OC,1.4µM*,x,2.7µM*,2.2µM*,5.6µM*,x
O=c1c2ccccc2nc2oc3ccccc3n12,1.6µM*,x,7.6µM*,1.6µM*,10µM*,x
Cc1cccc(-c2nc3c4ccccc4nc(N4CCN(c5cc(C)ccc5C)CC4)n3n2)c1,x,2%,2%,x,x,x
c1ccc(C[n+]2c(-c3ccccc3)csc2Nc2ccccc2)cc1,1%,-17%,-11%,-1%,-4%,0%
COc1ccccc1/C=C/C(=O)Nc1ccc(N2CCOCC2)cc1,-37%,-3%,-6%,0%,5%,-1%
O=C(Nc1nnc(-c2ccc(F)cc2)o1)C1CCCN1S(=O)(=O)c1cccs1 (stereo not drawn),2%,x,6%,-3%,0%,x
O=[N+]([O-])c1cccc(-c2noc(-c3ccco3)n2)c1,3.5µM*,x,9.5µM*,2.5µM*,u,x
O=C(NCC1CCCO1)c1ccc(/C=N/O)nc1 (stereo not drawn),0%,3%,5%,-9%,1%,3%
COc1ccccc1NC(=O)/C=C/c1ccc2c(c1)OCO2,28%,11µM*,6.7µM*,u,13%,-15%
Nc1cnn([C@@H]2O[C@H](CO)[C@@H](O)[C@H]2O)c(=O)n1,x,22µM*,x,x,x,x
O=c1c2c3c(sc2nc(NCCO)n1CCc1ccccc1)CCCCC3,-17%,-3%,u,-6%,0%,-2%
Cn1c(-c2cc3ccccc3oc2=O)nc2ccccc21,4.5µM*,x,21µM*,3.5µM*,u,x
CSc1cnc2c(N)nc(N(C)C)nc2n1,-4%,17%,4%,1%,0%,-6%
COc1ccc(-c2nnc(SCC(=O)c3ccc[nH]3)o2)cc1,3.2µM*,8.9µM*,4.3µM*,1.6µM*,u,-11%
O=[N+]([O-])c1ccc(N/N=C/c2cccc(O)c2O)cc1,-3%,x,17µM*,1%,12µM*,x
CCOc1ccc(CN2CCN(S(=O)(=O)c3ccc(Cl)cc3)CC2)cc1,x,-25%,-6%,x,x,x
COc1cccc2sc(NN)nc12,16%,5%,u,2%,0%,1%
CN(C)CCNc1ncnc2c1cnn2-c1cccc(Cl)c1,x,x,24µM*,x,x,x
COc1cccc(NC(=O)C(=O)NCCC2CCCCN2S(=O)(=O)c2cccs2)c1 (stereo not drawn),11%,x,11µM*,29%,1%,x
CCc1ccccc1NC(=O)c1ccc(OCc2c(C)noc2C)cc1,x,x,x,x,-1%,x
O=C(Nc1ccc(-n2ccc(C(F)(F)F)n2)cc1)c1cccs1,2.8µM*,x,11µM*,3.2µM*,u,x
Cc1ccc(Nc2ccc(C(=O)O)cc2N)cc1,u,u,5.4µM*,26%[1.84 µM],u,-11%
O=[N+]([O-])c1cc(/C=N/NC(=S)Nc2ccccc2Cl)ccc1Cl,2%,8%,6%,-10%,-4%,-1%
CCOC(=O)c1cccc(NC(=O)COc2nsnc2N2CCOCC2)c1,14%,x,-2%,2%,-3%,x
C/C=C/C=C\C(=O)Nc1cccc(C2=NOC3(C2)C[C@@H](C(N)=O)N(C(=O)/C(C)=C/C)C3)c1 (stereo partly drawn),13%,x,u,0%,5%,x
SMILES,NPC1 promoter act,SMN2 splice up,FLuc modulator,Rab9 prom act,ELG1 genotox,Luc counter
COc1ccc(C(=O)Nc2nnc(-c3ccco3)s2)cc1,0.45µM*,1.4µM*,0.48µM*,0.32µM*,u,-21%
CC1CCCCN1C(=O)COC(=O)c1ccc2ccccc2n1 (stereo not drawn),-8%,x,8.5µM*,-4%,1%,x
Cc1cccc(/C(N)=N/OC(=O)COc2ccccc2Cl)c1,22%,u,19µM*,16%,u,1%
CC1(C)OC(=O)C(=Cc2ccc(-c3ccc(S(N)(=O)=O)cc3)o2)C(=O)O1,-4%,4%,11µM*,1%,u,-1%
Brc1ccc(Sc2cnc3ccccc3n2)cc1,x,-11%,u,x,x,-1%
Cc1ccc(S(=O)(=O)C2(C(=O)N3CCN(c4cc(C)ccc4C)CC3)CC2)cc1,-8%,-36%,0%,-2%,-11%,2%
Cc1ccc(-c2csc3nc(C)n(N)c(=O)c23)o1,u,4%,u,u,16µM*,-7%
Cn1c(CC(=O)Nc2ccccc2)nnc1SCC(=O)NC1CCCC1,-1%,x,2%,0%,3%,x
COc1ccccc1OCCn1c(-c2ccc(Br)cc2)nc2ccccc2c1=O,x,-6%,-2%,x,x,x
Cc1cc2ncn(CCOc3ccccc3)c2cc1C,u,-2%,17µM*,3.5µM*,u,-3%
O=S(=O)(NCCc1csc2nc(-c3ccc(Cl)cc3)nn12)c1ccc2c(c1)OCCO2,x,x,1%,x,x,x
Cc1nc2ccccn2c1C(=O)NCc1ccc2c(c1)OCO2,-7%,-38%,5%,1%,1%,-2%
CCS(=O)(=O)N1Cc2ccccc2CC1C(=O)Nc1nc2ccccc2[nH]1 (stereo not drawn),24%,u,15µM*,20%,u,-1%
Cc1cc(C)c(S(=O)(=O)Nc2ccc(-c3ccc(N4CCCCC4)nn3)cc2)c(C)c1,x,x,13µM*,x,x,x
COc1cccc(/C=C/c2[nH]c(=O)[nH]c(=O)c2[N+](=O)[O-])c1O,1%,x,17µM*,6%,0%,x
CC(C)(C)c1ccccc1NC(=O)CN1C(=O)NC2(CCCCCC2)C1=O,-17%,x,9%,0%,1%,x
Cc1cc(/C=C(\C#N)C(=O)NCC2CCCO2)c(C)n1-c1ccc(Cl)cc1 (stereo not drawn),u,x,4.3µM*,3.5µM*,1%,x
COCOc1ccccc1C(=O)/C=C/c1ccccc1,x,-1%,x,x,x,-1%
COc1ccc(-c2csc(/N=C/N(C)C)n2)cc1OC,24%,28%,u,27%,u,4%
CCC(NC(=O)CSc1nnnn1C1CC1)c1ccc(Br)cc1 (stereo not drawn),-2%,x,9%,-5%,3%,x
CC(=O)c1cccc(NC(=O)C(C)OC(=O)c2cccc(-n3cnnn3)c2)c1 (stereo not drawn),0%,x,4%,-6%,-3%,x
COC(=O)c1ccc(COc2ccccc2/C=C/C(=O)c2ccc(OCC(=O)O)cc2)cc1,0%,x,5.4µM*,3%,-5%,x
Cc1ccc(NC(=S)NNC(=O)c2ccco2)cc1,-1%,11µM*,u,u,1%,2%
CNC(=S)N(CCc1c(C)[nH]c2ccc(F)cc12)Cc1cccnc1,-1%,x,0%,-4%,-1%,x

# Screens: PubChem BioAssay, National Center for Advancing Translational Sciences (NCATS)
